Compound activity as filed in PubChem BioAssay.
Rows were chosen to be rich in hits. Some 18% of all compounds tested hit in one or more screens of this group.
DT40 TDP1 no CPT = qHTS for Inhibitors of human tyrosyl-DNA phosphodiesterase 1 (TDP1): qHTS in cells in absence of CPT; DT40 Tdp1-/- hTDP1 cells, no CPT, ATP luminescence, 48 h; Potency, µM (highest dose often 46.2 µM), for inactives: at the highest dose activity change, negative = growth inhibition, actives largely listed as inhibitors; actives 15% (n = 420,000); AID 686978, 2013; also: potency is read from the fitted curve at half-maximal effect; nearly all actives have a fitted effect of over 55% in size
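Luminescent ATP content (CellTiter-Glo) served as the growth readout. Knockout chicken DT40 cells expressing human TDP1 were exposed to compounds without camptothecin for a minimum 48 hr at 37 °C.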
RORgamma inh = blocks mouse ROR gamma transcriptional activity. Drosophila S2 Gal4-RORgamma UAS-luciferase reporter, 20 h. actives 5.4% (n = 310,000). Potency, µM (series often up to 53.6 µM), for the others: top-dose activity change, negative = inhibition, actives largely listed as inhibitors; also: potency is read from the fitted curve at half-maximal effect; nearly all actives have a fitted effect of over 60% in size
Target sequence (P51450 whole entry, looked up, the tested form may be a part): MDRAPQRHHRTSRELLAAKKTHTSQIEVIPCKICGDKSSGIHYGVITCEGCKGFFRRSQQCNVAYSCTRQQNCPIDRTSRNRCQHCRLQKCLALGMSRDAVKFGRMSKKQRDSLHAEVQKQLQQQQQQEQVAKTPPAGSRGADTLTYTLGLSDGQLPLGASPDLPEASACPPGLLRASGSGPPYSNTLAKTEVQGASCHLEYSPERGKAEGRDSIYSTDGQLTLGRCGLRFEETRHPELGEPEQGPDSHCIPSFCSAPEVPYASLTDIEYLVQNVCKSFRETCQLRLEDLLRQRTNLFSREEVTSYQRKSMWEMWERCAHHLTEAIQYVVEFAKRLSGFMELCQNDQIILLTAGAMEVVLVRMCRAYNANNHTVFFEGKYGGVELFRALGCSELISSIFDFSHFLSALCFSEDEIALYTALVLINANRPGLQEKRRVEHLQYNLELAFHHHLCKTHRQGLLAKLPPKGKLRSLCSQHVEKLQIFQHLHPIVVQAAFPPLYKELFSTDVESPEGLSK
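Drosophila Schneider cells stably carrying a metallothionein-driven Gal4 DBD–ROR gamma fusion and a UAS-Photinus luciferase reporter were exposed to compound for 1 hr, then induced with copper sulfate (700 uM final) for 20 hr at ambient temperature before luminescence reading.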
IL-1B inflam inh = blocks inflammasome-driven IL-1 beta release | THP-1 LPS/ATP IL-1B secretion, AlphaLISA, 16 h; stronger effect = lower value | activity change, % at 57.5 µM | actives 4.7% (n = 360,000); in the data active = activity change below about -50%; inconclusive = mostly about -30% to -49%
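THP-1 cells pretreated 1 hr with compounds (up to 57.5 uM final), then stimulated with LPS (250 ng/mL final) plus ATP (1.25 mM final); secreted IL-1B measured by AlphaLISA after 16 hr, decreased signal indicating inhibition.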
VP16 counter = inhibits Gal4-VP16 luciferase reporter, ROR gamma counter-screen | Drosophila S2 Gal4-VP16 UAS-luciferase, luminescence, 20 h | Potency, µM (highest dose often 53.6 µM), inactives show at the top dose activity, negative = inhibition, actives largely listed as inhibitors | actives 3.5% (n = 310,000);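 also: Gal4-VP16 expression switched on by copper sulfate through the metallothionein promoter; potency is read from the fitted curve at half-maximal effect; nearly all actives have a fitted effect of over 50% in size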
DT40 TDP1 CPT = DT40-hTDP1 cell growth loss with CPT; chicken DT40 Tdp1-/-;hTDP1 cells + 20 nM CPT, ATP luminescence, 48 h; Potency, µM (doses to about 46.2 µM), without a hit: at the top dose activity change, negative = growth inhibition, actives largely listed as inhibitors; actives 12% (n = 420,000); also: potency is read from the fitted curve at half-maximal effect; nearly all actives have a fitted effect of over 55% in size
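Chicken DT40 Tdp1-/- cells complemented with human TDP1, 400 cells/well, exposed to compounds plus 20 nM camptothecin for at least 48 h at 37 C; viability read as ATP content by CellTiter-Glo luminescence.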
LDHA inh = LDHA (human) enzyme inhibition; activity change, % (values are at about 110 or 230 µM); purified LDHA, NADH/diaphorase-resazurin fluorescence; stronger effect = lower value; actives 0.15% (n = 480,000); in the data active = activity change below about -30%; inconclusive = mostly about -25% to -30%;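 also: plate controls were DMSO wells for no effect and wells without enzyme for full effect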
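Resorufin fluorescence (ex540/em590), read at 0 and 20 min after diaphorase/resazurin addition, reports the NADH left after a 5 min room-temperature reaction of 2 nM human LDH5 with 0.06 mM NADH and 0.2 mM pyruvate.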
* = called active by the depositor; ? = inconclusive; / = no result given; [ ] = remark or other dose. Unless noted, calls follow the shape of the dose curve; as a rule, active = well fitted curve in the direction sought with a large enough effect; inconclusive = small, poorly fitted or top-dose-only effect, or another doubt; inactive = no such curve, though single readings can be large; an effect the other way counts as inactive or inconclusive. Unless noted, % is scaled to controls: 0 for no effect and ±100 for the full control effect.

SMILES | DT40 TDP1 no CPT | RORgamma inh | IL-1B inflam inh | VP16 counter | DT40 TDP1 CPT | LDHA inh
CN(CC(=O)Nc1ccc(Cl)c(C(F)(F)F)c1)CC(=O)NC1CCCCC1 | ? | / | -7.3 | / | 16.4µM* | 2.5
Cc1cc(C)c2c(=O)c3c(oc2c1)C(=O)N(CCO)C3c1cccc(O)c1 (stereo unspecified) | -16.1% | -14.4% | -58.3* | ? | -14.4% | -2.0
CCCCC(CC)CNC(=O)CCNC(=O)c1ccccc1 (stereo unspecified) | / | / | / | / | / | -3.0
Cc1ccc(N(C(=O)C(F)(F)F)C(C(=O)NC2CCCCC2)c2cccs2)cc1 (stereo unspecified) | ? | -20.2% | 12.1 | -16.4% | ? | -4.2
C=C(C)CN1CCC(NC(=O)c2ccc(C)s2)CC1 | / | / | / | / | / | 0.6
CC(=O)Nc1ccc(I)c(C)n1 | / | / | / | / | / | -0.3
Fc1cc(F)cc(-c2c(-c3ccccc3)ncc3ccc(F)cc23)c1 | 7.31µM* | / | 39.3 | / | 13µM* | 0.2
COc1ccc(NC(=O)c2ccc(COc3ccccc3OC)o2)cc1OC | 23.1µM* | 26.5% | -2.5 | 16.4% | 14.6µM* | 5.0
COc1ccc(-c2nnc(SCC(=O)Nc3ccccc3OC)o2)cc1 | -28.5% | -3.3% | -1.2 | 0.4% | ? | -16.8
Cc1noc(C)c1Cn1c(C)c(C(=O)NCc2ccc3c(c2)OCCO3)sc1=O | 16.4µM* | / | 29.9 | / | 8.2µM* | -3.2
Cc1ccc(/C=C(\C#N)c2nc3ccccc3[nH]2)s1 | -14.2% | ? | -9.7 | 10µM* | 2.4% | -2.7
CN(C)C(=O)N1CCN(C(=O)c2ccco2)CC1 | 4.9% | -35.9% | -8.5 | 4.2% | 11.1% | -7.7
COc1ccc(OC)c(CN2CCN(Cc3ccc(C(F)(F)F)cc3)CC2)c1 | / | / | / | / | / | 3.4
CCn1c(NC(=O)COc2ccc(C)cc2)nc2ccccc21 | / | / | / | / | / | 0.1
CC1CCN(C(=O)Nc2cccc(NC(=O)N3CCC(C)CC3)c2)CC1 | 5.17µM* | 32.5%[10 µM] | ? | 1.3% | -6.1% | -1.0
COc1cccc(C2c3c(ncn(-c4cccc(OC)c4)c3=N)Oc3ccc4ccccc4c32)c1 (stereo unspecified) | / | / | / | / | / | 5.6
CC(=O)N1N=C(c2ccncc2)CC1c1ccccc1O (stereo unspecified) | 0.2% | ? | 105.7 | -14.5% | 10.7% | -0.9
Cc1c(C#N)c(N=CN(C)C)c(C(=O)c2ccccc2)n1-c1ccc(Br)cc1 | ? | -10.3% | 0.0 | 0.4% | 18.4µM* | 3.0
O=C(C1=Cc2cc(Cl)ccc2OC1)N1CCN(S(=O)(=O)c2cc(F)ccc2F)CC1 | / | / | / | / | / | 5.8
CS(=O)(=O)N1CCc2cc(-c3csc(NC(=O)Cc4cccs4)n3)ccc21 | 8.2µM* | 16.6% | -65.4* | ? | 13µM* | -2.5
CCC1C/C(=C\c2cc(OC)c(OC)cc2OC)C(=O)/C(=C/c2cc(OC)c(OC)cc2OC)C1 (stereo unspecified) | 13µM* | 23.6% | -70.3* | -21.1% | ? | -4.6
Cc1ccc(NC(=O)C2CCCN(S(=O)(=O)c3cccc4cccnc34)C2)cc1 (stereo unspecified) | 20.6µM* | 31.9% | 24.8 | -0.8% | ? | -2.8
COC(=O)C1=C(N)OC2=C(C(=O)CC(C)(C)C2)C1c1cccc(Cl)c1 (stereo unspecified) | / | / | / | / | / | 10.1
Cc1ccc(C2CC(c3cccc(Cl)c3)n3nc(N)nc3N2)cc1 (stereo unspecified) | 18.4µM* | -2.7% | -22.4 | 1.2% | 14.6µM* | -4.0
CC(C)CCCN1CCN=C1N(C)C | -27.6% | -12.9% | -0.1 | -2.3% | -4.9% | -4.4
Cc1ccc(-c2nnc(SCC(=O)NC(C)(C)C)nc2-c2ccc(C)cc2)cc1 | ? | / | / | / | 29.1µM* | 0.9
